# Sampled rows, rich in hits. Any-hit rate of the full collection: about 4.6%.
# ADAM17 inh – inhibitors of human ADAM17 | recombinant ADAM17, EDANS/DABCYL FRET peptide cleavage | 370,000 tested, 0.83% active | inhibition, % at 6.95 µM;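 active = inhibition above the mean of compounds lying between control limits plus 3 SD, set per campaign, cut at about 8.5% in these data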;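 also: 0% = DMSO-only wells as the low control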
# FAS-TE inh – inhibitors of human fatty acid synthase thioesterase domain; inhibition, % at 15 µM; AID 602261; 360,000 tested, 0.67% active; P49327; recombinant FAS-TE, OMFH fluorogenic substrate, fluorescence endpoint;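 active = compounds whose normalised, plate-corrected inhibition of enzyme fluorescence in the single-dose primary screen is 50% or more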;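 also: 0% = DMSO with enzyme and 100% = substrate without enzyme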
# KLK7 zymogen act – activates the human kallikrein-7 zymogen; purified proKLK7, EDANS-DABCYL substrate fluorescence; 100% is mature enzyme control, 0% vehicle; 370,000 tested, 0.9% active; AID 652039; activation, % at 7 µM;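 active = activation above the mean of all tested compounds plus 3 SD, computed per campaign excluding outliers beyond control limits, cut at about 13% in these data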
# ADAM10 inh – ADAM10 inhibition, QFRET primary screen; recombinant ADAM10, EDANS/DABCYL FRET peptide cleavage, 3 h; inhibition, % at 7 µM; 370,000 tested, 0.62% active; AID 720582;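 active = inhibition above a per-campaign cutoff equal to the mean of compounds falling between control-based bounds plus 3 SD, cut at about 20% in these data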;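 also: 0% = DMSO wells while the 100% control is not disclosed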
# Target sequence (O14672 214-748 limits assumed): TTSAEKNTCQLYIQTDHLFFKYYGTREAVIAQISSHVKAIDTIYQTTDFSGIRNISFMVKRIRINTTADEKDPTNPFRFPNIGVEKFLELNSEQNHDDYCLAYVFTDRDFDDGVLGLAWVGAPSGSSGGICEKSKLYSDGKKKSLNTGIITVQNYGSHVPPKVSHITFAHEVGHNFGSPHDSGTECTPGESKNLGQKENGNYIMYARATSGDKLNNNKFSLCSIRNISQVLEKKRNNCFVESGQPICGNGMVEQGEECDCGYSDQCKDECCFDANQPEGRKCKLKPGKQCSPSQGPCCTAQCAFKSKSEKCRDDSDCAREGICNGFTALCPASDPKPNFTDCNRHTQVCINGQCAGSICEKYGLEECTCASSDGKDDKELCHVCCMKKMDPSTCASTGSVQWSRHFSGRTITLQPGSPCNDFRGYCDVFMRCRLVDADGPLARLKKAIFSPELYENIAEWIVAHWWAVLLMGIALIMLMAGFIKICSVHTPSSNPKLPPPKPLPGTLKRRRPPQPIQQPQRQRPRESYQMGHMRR
# GRIN3A LBD mod – NR3A (human) ligand-binding domain modulation. NR3A LBD differential scanning fluorimetry, Tm shift; 0% = protein alone, 100% = glycine-bound protein. Tm shift relative to glycine control, % at 25 µM. 340,000 tested, 2.5% active;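 active = melting temperature shift of at least 10% of the positive control shift, at one fixed dose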
# ADAM10 ctr – counter-screen for ADAM17 exosite inhibitors: inhibitors of human ADAM10. inhibition, % at 6.95 µM. 2,900 tested, 47% active. recombinant ADAM10, EDANS/DABCYL FRET peptide cleavage, 3 h. AID 743256. shares compounds with ADAM17 inh;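 active = mean inhibition over the triplicate runs exceeds the activity threshold set in the earlier primary screen, cut at about 20% in these data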;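 also: 0% = DMSO wells and 100% = marimastat wells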
# ADAM17 confirm – human ADAM17 inhibition, confirmation; recombinant ADAM17, EDANS/DABCYL QFRET peptide cleavage; inhibition, % at 6.95 µM; shares compounds with ADAM17 inh; AID 743257; 2,900 tested, 65% active;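 active = mean inhibition across replicates above the hit cutoff set in the primary screen, cut at about 8.5% in these data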;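 also: 0% = DMSO wells and 100% = marimastat wells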
# An asterisk follows results filed as active; · = no result given.
SMILES,ADAM17 inh,FAS-TE inh,KLK7 zymogen act,ADAM10 inh,GRIN3A LBD mod,ADAM10 ctr,ADAM17 confirm
COC(=O)[C@]12C[C@H](CC(=O)N3CCCCC3)C(=O)N(Cc3ccc4c(c3)OCO4)C1=C[C@H](C(C)(C)C)O[C@@H]2C,-0.4,·,0.5,-3.0,·,·,·
CCOC(=O)C1=CCN(S(=O)(=O)c2ccc(C)cc2)C1c1ccc(CC)cc1 (stereo not given),8.8*,12.6,0.9,-10.1,·,20.1*,15.8*
CCOC(=O)c1cc2oc(C)cc2n1CC(=O)OC1CCCCC1,0.7,19.6,0.7,-3.9,3.0,·,·
Oc1ccc(Oc2ccccc2F)c2cccnc12,1.5,·,·,9.5,·,·,·
COc1ccccc1NC(=O)Nc1nc(CC(=O)N2CCN(c3ccc(F)cc3)CC2)cs1,9.8*,32.0,0.0,5.0,-3.8,24.5*,16.1*
COc1cc(F)ccc1-c1csc(C(C)(O)c2ccccc2)n1 (stereo not given),10.1*,16.0,0.4,18.3,·,23.8*,11.4*
O=C1CC(c2ccco2)CC(O)=C1C=Nc1cc(Cl)ccc1O (stereo not given),11.4*,24.9,-0.8,17.6,1.7,-30.4,-5.6
CCCN1CCS(=O)(=O)N(Cc2cn(Cc3ccc(OC)cc3)nn2)C(C(=O)OC)C1 (stereo not given),-4.7,·,0.2,-4.5,·,·,·
COc1ccc(-c2csc(C(O)(c3ccccc3)C(F)(F)F)n2)cn1 (stereo not given),3.2,18.1,-0.2,4.7,·,·,·
Cc1ccc(NC(=O)C(OC(=O)c2ccccc2Cl)c2ccccc2)cc1Cl (stereo not given),9.3*,38.7,-0.4,14.5,19.5*,31.5*,21.1*
COC(=O)[C@]12C[C@H](CC(=O)NCC3CCCCC3)C(=O)N(CCc3ccc(OC)c(OC)c3)C1=C[C@H](C(C)(C)C)O[C@@H]2C,9.7*,·,0.4,6.8,·,19.1,11.0*
CC1(O)N(Cc2ccccc2)C(=O)OC12CCCCC2 (stereo not given),9.1*,-0.8,-0.4,7.3,-0.5,11.9,13.9*
O=C(NNC(=S)NCc1ccccc1)c1cccc([N+](=O)[O-])c1,13.1*,23.2,-0.1,16.4,-6.9,12.1,8.2
COC(=O)C1=C(C)N(Cc2cccc(C(F)(F)F)c2)C(=NCc2ccc(C(F)(F)F)cc2)NC1c1ccc(F)cc1 (stereo not given),9.5*,·,0.7,3.7,·,21.5*,11.8*
COc1ccc(S[C@]2(C(=O)N3CCN(C(C)=O)CC3)CC(=O)N(C(=O)CCc3ccccc3)[C@@H]2c2ccc(OC)cc2)cc1,15.8*,·,1.1,19.0,·,23.9*,12.8*
CCOc1ccc(C(=O)COc2ccc(NC(C)=O)cc2)cc1,3.9,1.7,-0.1,3.1,-1.7,·,·
COc1ccc(C)cc1NC(=O)CSc1nnc(COc2ccc(C)cc2)n1Cc1ccco1,10.8*,11.0,0.5,18.9,-0.4,25.9*,14.7*
CNC(=O)N(C1=NCC(C)(C)S1)c1ccc(F)c(Cl)c1,9.2*,8.6,0.2,11.1,-3.7,8.5,5.8
Cc1cc(C2(c3ccc(O)c(C)c3)OC(=O)c3ccccc32)ccc1O,11.0*,5.3,-0.3,9.0,-7.0,17.9,10.7*
O=C1c2ccccc2C(=O)N1CCCCN(C(=O)c1ccco1)c1ccc(Cl)cc1,-2.7,16.5,0.1,4.8,-3.3,·,·
Cc1cccc(NC(=O)Cn2nnc(-c3ccccc3F)n2)c1C,-2.0,·,0.1,6.5,·,·,·
COC(=O)C1=C(C)N(C)C(=NCC2CC2)NC1c1cccc(F)c1 (stereo not given),-5.2,·,-0.4,-6.3,·,·,·
CCOC(=O)CCc1cccc2c1CCC2=O,-3.9,-5.7,0.2,5.6,1.0,·,·
CCOC(=O)c1ccc(N2C(=O)c3n[nH]c(C)c3C2c2cccnc2)cc1 (stereo not given),-1.9,3.1,0.6,1.7,-2.1,·,·
CCn1nc(C)c(CNC(=O)c2cc(COc3ccc(F)cc3Cl)on2)c1C,-7.4,-0.8,0.2,-2.6,0.4,·,·
SMILES,ADAM17 inh,FAS-TE inh,KLK7 zymogen act,ADAM10 inh,GRIN3A LBD mod,ADAM10 ctr,ADAM17 confirm
CC1(C)CC(=O)c2c(nc(SCC(=O)Nc3nsc(-c4ccccc4)n3)c(C#N)c2-c2ccccc2)C1,-5.4,44.2,0.0,5.7,-0.6,·,·
FC(F)(F)c1cc(C(F)(F)F)c2ccc(Oc3ccccc3)nc2n1,-3.6,8.0,-0.2,-6.8,1.2,·,·
O=C(Nc1cccc(-n2cnnn2)c1)c1cc(Cl)ccc1Cl,-0.5,15.9,0.0,3.1,-3.8,·,·
Cc1nn(CCCC(=O)NCCc2ccccc2)c(C)c1[N+](=O)[O-],-2.5,39.6,0.7,-1.8,0.5,·,·
C=CCOC(=O)C1=C[C@@H](c2coc3ccccc3c2=O)C[C@@H](OCc2ccc(CO)cc2)O1,14.5*,3.1,3.5,6.8,-0.2,25.7*,10.1*
COC(=O)C1=C(C)N(Cc2cccc(C(F)(F)F)c2)C(=NCc2ccc3c(c2)OCO3)NC1c1ccc(F)cc1 (stereo not given),9.9*,·,0.4,-6.8,·,19.4,11.8*
COc1ccc(CNc2oc(COc3ccc(Cl)cc3)nc2C#N)cc1,10.9*,39.0,0.4,18.2,3.5,30.6*,16.4*
O=S(=O)(c1ccc2nc(Cc3ccccc3)[nH]c2c1)N1CCOCC1,8.8*,-6.9,0.3,17.5,0.6,12.9,6.3
CCOc1ccc(N(CC(=O)NN=C2CCN(C)CC2)S(C)(=O)=O)cc1,8.7*,-8.4,0.3,11.6,-0.5,-2.7,-0.6
O=c1c2ccc(F)cc2nc2sc(Nc3ccc4c(c3)CCC4)nn12,-6.9,·,·,-8.0,·,·,·
C#CCOCCOCCOCCNc1nc(N2CCN(C(=O)[C@H](CCCCN)n3cc([C@@H](N)C(C)CC)nn3)CC2)nc(N2CCN(C(=O)[C@H](CCCCN)n3cc([C@@H](N)C(C)CC)nn3)CC2)n1 (stereo not given in full),-5.4,·,·,-12.1,·,·,·
CCCCC(=O)Nc1cccc(-c2csc(-c3ccccc3)n2)c1,8.9*,25.3,0.6,17.4,1.4,22.5*,16.6*
Nc1nonc1-n1nnc(C(=O)N/N=C/c2cccc(Cl)c2)c1CN1CCCCCC1,-4.0,2.4,0.1,9.1,-1.3,·,·
COc1ccc(C2O[C@@H](C)[C@@H]3C(=O)N4CCc5c([nH]c6ccccc56)[C@@H]4C[C@@H]3N2C)cc1 (stereo not given in full),-73.6,·,7.4,-315.1,·,·,·
C[C@@H]1CC=C[C@H]2[C@H]1C(=O)N(Cc1ccccc1)[C@H]2c1ccc(-c2ccoc2)cc1F,12.6*,17.5,0.4,17.9,-2.4,10.2,8.2
CC(C)(C)c1ccc(OCc2nc(-c3ccccn3)no2)c(Br)c1,8.7*,16.3,0.0,15.6,-22.6,15.3,18.4*
Cc1nc(C(=O)NCCO)cc2c1[nH]c1ccccc12,-39.9,-5.9,8.4,-113.6,-0.5,·,·

# Screening data: PubChem, several laboratories
